Measured values from PubChem BioAssay (NCI).
Several values for one entry are separate records, joined by “and”; a condition that tells them apart may be missing. Equal entries are not always repeated. The panel holds about 83,000 compounds, 20% with a hit somewhere; the sample as a whole holds those more often.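 Results are percent growth after 48 hours of single-concentration exposure. 100 means growth as in untreated cells, lower positive values show inhibition; negative values down to -100 show cell death.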 Activity calls are given as the source filed them. How the source made its calls: active means growth percent below 10; inactive means the rest.

Legend:
Assay in all cases: NCI-60 one-dose screen, 48 h (100 = growth as untreated, 0 = no growth, -100 = all killed)
Conditions in all cases: 10 µM unless noted
[1] = tested on: NCI-H23 lung
[2] = tested on: NCI-H226 lung
[3] = tested on: NCI-H322M lung
[4] = tested on: HOP-62 NSCLC
[5] = tested on: NCI-H460 lung
[6] = tested on: HOP-92 NSCLC
[7] = tested on: NCI-H522 lung
[8] = tested on: A549/ATCC NSCLC
[9] = tested on: 786-0 renal
[10] = tested on: DU-145 prostate
[11] = tested on: K-562 leukemia
[12] = tested on: MALME-3M melanoma
[13] = tested on: MDA-MB-231 breast
[14] = tested on: RXF 393 renal
[15] = tested on: SF-268 CNS
[16] = tested on: SF-295 CNS
[17] = tested on: SF-539 CNS
[18] = tested on: UACC-257 melanoma
[19] = tested on: M14 melanoma
[20] = tested on: COLO 205 colon

## O=C(N/N=C/c1cccc2ccccc12)C1CC1
[1]
  growth: 104% (inactive) and 89.3% (inactive)
[2]
  growth: 104% (inactive) and 92.2% (inactive)
[3]
  growth: 98.1% (inactive) and 101% (inactive)
[4]
  growth: 104% (inactive) and 116% (inactive)
[5]
  growth: 113% (inactive) and 104% (inactive)
[6]
  growth: 97.8% (inactive) and 95.1% (inactive)
[7]
  growth: 98.8% (inactive) and 103% (inactive)
[8]
  growth: 100% (inactive) and 89.2% (inactive)
[9]
  growth: 99.9% (inactive) and 99% (inactive)
[10]
  growth: 128% (inactive) and 120% (inactive)
[11]
  growth: 92.3% (inactive) and 114% (inactive)
[12]
  growth: 110% (inactive)
[13]
  growth: 95.4% (inactive) and 91.3% (inactive)
[14]
  growth: 111% (inactive) and 110% (inactive)
[15]
  growth: 115% (inactive) and 104% (inactive)
[16]
  growth: 118% (inactive) and 92.9% (inactive)
[17]
  growth: 111% (inactive) and 102% (inactive)
[18]
  growth: 103% (inactive) and 100% (inactive)
[19]
  growth: 110% (inactive) and 108% (inactive)

## Cc1cc(N=Nc2ccc(C)c(N=Nc3cc(C)c(N)cc3N)c2)c(N)cc1N
[1]
  growth: 89.5% (inactive) and 78.4% (inactive)
[2]
  growth: 87.5% (inactive) and 95.3% (inactive)
[3]
  growth: 92% (inactive) and 91% (inactive)
[4]
  growth: 60.6% (inactive) and 80.8% (inactive)
[5]
  growth: 97.4% (inactive) and 93.2% (inactive)
[6]
  growth: 66.2% (inactive)
[7]
  growth: 89.9% (inactive) and 54.9% (inactive)
[8]
  growth: 95.2% (inactive) and 81% (inactive)
[9]
  growth: 94.5% (inactive) and 102% (inactive)
[20]
  growth: 92.5% (inactive) and 81.2% (inactive)
[10]
  growth: 107% (inactive) and 90.9% (inactive)
[11]
  growth: 75.9% (inactive) and 34.5% (inactive)
[12]
  growth: 89.3% (inactive) and 98.5% (inactive)
[13]
  growth: 68.6% (inactive) and 73.3% (inactive)
[14]
  growth: 91.1% (inactive) and 89.1% (inactive)
[15]
  growth: 98.9% (inactive) and 80.7% (inactive)
[16]
  growth: 98.6% (inactive) and 66% (inactive)
[17]
  growth: 87.9% (inactive) and 99.8% (inactive)
[18]
  growth: 91.4% (inactive) and 89.9% (inactive)
[19]
  growth: 90.8% (inactive) and 65.4% (inactive)

## CC(O)(CC(=O)CC(=O)c1ccccc1)c1ccccc1 (centres undefined)
[1]
  growth: 102% (inactive) and 87.4% (inactive)
[2]
  growth: 93.9% (inactive) and 86% (inactive)
[3]
  growth: 116% (inactive) and 105% (inactive)
[4]
  growth: 106% (inactive) and 99.2% (inactive)
[5]
  growth: 94.2% (inactive) and 101% (inactive)
[6]
  growth: 100% (inactive) and 94.7% (inactive)
[7]
  growth: 90.9% (inactive) and 96.4% (inactive)
[8]
  growth: 103% (inactive) and 97.4% (inactive)
[9]
  growth: 101% (inactive) and 106% (inactive)
[10]
  growth: 143% (inactive) and 102% (inactive)
[11]
  growth: 91.2% (inactive)
[12]
  growth: 113% (inactive) and 96.5% (inactive)
[13]
  growth: 97.4% (inactive) and 88.5% (inactive)
[14]
  growth: 94.1% (inactive) and 93.3% (inactive)
[15]
  growth: 110% (inactive) and 98.8% (inactive)
[16]
  growth: 91.1% (inactive)
[17]
  growth: 104% (inactive) and 108% (inactive)
[18]
  growth: 90.6% (inactive) and 110% (inactive)
[19]
  growth: 96.1% (inactive) and 96% (inactive)

## CNC(=O)c1cc(Oc2ccc(NC(=O)Nc3ccc(Cl)c(C(F)(F)F)c3)cc2)ccn1
[1]
  growth: -10.2% (active) and -19.9% (active)
[2]
  growth: -17.8% (active) and -23.1% (active)
[3]
  growth: -2.52% (active) and 18.3% (inactive)
[4]
  growth: 5.13% (active) and 22.5% (inactive)
[5]
  growth: 6.19% (active) and 2.65% (active)
[6]
  growth: -22.9% (active) and -30.7% (active)
[7]
  growth: -18.5% (active) and -38.9% (active)
[8]
  growth: 3.89% (active) and -36.4% (active)
[9]
  growth: 16.2% (inactive) and 15.5% (inactive)
[10]
  growth: 20.7% (inactive) and 13.7% (inactive)
[11]
  growth: 1.27% (active) and 29.2% (inactive)
[12]
  growth: -40.2% (active) and 53% (inactive)
[13]
  growth: -34% (active) and -34.5% (active)
[14]
  growth: -35.8% (active) and -56.3% (active)
[15]
  growth: 25.7% (inactive) and 7.26% (active)
[16]
  growth: 10.7% (inactive) and 6.13% (active)
[17]
  growth: -33.4% (active) and 10.8% (inactive)
[18]
  growth: -26.1% (active)

## O=C(Cc1cccc2ccccc12)N/N=C/c1ccc2c(c1)CCC2
[1]
  growth: 88.5% (inactive)
[2]
  growth: 97.3% (inactive)
[3]
  growth: 84.3% (inactive)
[4]
  growth: 67.1% (inactive)
[5]
  growth: 81.5% (inactive)
[6]
  growth: 92.9% (inactive)
[7]
  growth: 23.5% (inactive)
[8]
  growth: 65.8% (inactive)
[9]
  growth: 88% (inactive)
[20]
  growth: 82% (inactive)
[10]
  growth: 96.6% (inactive)
[11]
  growth: 17.3% (inactive)
[12]
  growth: 63.6% (inactive)
[13]
  growth: 75% (inactive)
[14]
  growth: 86% (inactive)
[15]
  growth: 82.3% (inactive)
[17]
  growth: 83% (inactive)
[18]
  growth: 87.3% (inactive)
[19]
  growth: 77.9% (inactive)

## CN(Cc1ccccc1)Cc1ccccc1
[1]
  growth: 96.6% (inactive)
[2]
  growth: 94.1% (inactive)
[3]
  growth: 81.3% (inactive)
[4]
  growth: 93% (inactive)
[5]
  growth: 110% (inactive)
[6]
  growth: 91.8% (inactive)
[7]
  growth: 97.3% (inactive)
[8]
  growth: 96.7% (inactive)
[9]
  growth: 99.2% (inactive)
[20]
  growth: 105% (inactive)
[10]
  growth: 107% (inactive)
[11]
  growth: 113% (inactive)
[12]
  growth: 91.4% (inactive)
[13]
  growth: 106% (inactive)
[14]
  growth: 104% (inactive)
[15]
  growth: 97.1% (inactive)
[16]
  growth: 112% (inactive)
[17]
  growth: 99.2% (inactive)
[18]
  growth: 99.8% (inactive)
[19]
  growth: 102% (inactive)

## COc1cc(C(=O)c2ccc3c(c2)OCO3)cc(OC)c1OC
[1]
  growth: 49.2% (inactive) and 40.8% (inactive)
[2]
  growth: 52.4% (inactive) and 72.9% (inactive)
[3]
  growth: 41% (inactive) and 55.4% (inactive)
[4]
  growth: 38.8% (inactive) and 41.6% (inactive)
[5]
  growth: 14.3% (inactive) and 10.9% (inactive)
[6]
  growth: 37.9% (inactive) and 62.8% (inactive)
[7]
  growth: 44.6% (inactive) and -30.4% (active)
[8]
  growth: 33.9% (inactive) and 34.9% (inactive)
[9]
  growth: 56.2% (inactive) and 46% (inactive)
[10]
  growth: 10.4% (inactive) and 27.7% (inactive)
[11]
  growth: 10.7% (inactive)
[12]
  growth: 14.5% (inactive) and 34.1% (inactive)
[13]
  growth: 53.2% (inactive) and 47.4% (inactive)
[14]
  growth: 28.3% (inactive) and 4.22% (active)
[15]
  growth: 37.3% (inactive) and 40.6% (inactive)
[16]
  growth: 9.91% (active) and 9.21% (active)
[17]
  growth: 18.4% (inactive) and -1.47% (active)
[18]
  growth: 18.6% (inactive) and 49.4% (inactive)
[19]
  growth: 21% (inactive) and 19.9% (inactive)
